Reference: PubChem BioAssay (NCI)
Compounds without any hit were thinned out: in the full panel of roughly 83,000, 20% have a hit.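 96-well plates, one dose, 48 hours. Percent growth reported; active if below 10.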 Values without a mark were called inactive. Calls of active or inactive are those of the source.

Experiments:
Experiment in all cases: NCI-60 one-dose screen, 48 h (100 = growth as untreated, 0 = no growth, -100 = all killed)
Conditions in all cases: 10 µM unless noted
[1] = test system: NCI-H23 lung
[2] = test system: NCI-H226 lung
[3] = test system: NCI-H322M lung
[4] = test system: HOP-62 NSCLC
[5] = test system: NCI-H460 lung
[6] = test system: HOP-92 NSCLC
[7] = test system: NCI-H522 lung
[8] = test system: A549/ATCC NSCLC
[9] = test system: 786-0 renal
[10] = test system: COLO 205 colon

Structure (SMILES) | growth [1] | growth [2] | growth [3] | growth [4] | growth [5] | growth [6] | growth [7] | growth [8] | growth [9] | growth [10]
S=C(Nc1ccc(-c2nc(N3CCOCC3)c3cccn3n2)cc1)Nc1cccnc1 | 37.7% | 38.2% | 35.7% | 46.6% | 43.2% | -3.48% (active) | 4.32% (active) | 24.1% | 36.7% | 28%
COc1ccc(C(=O)Nc2ncc(Cc3cccc(Cl)c3)s2)cc1OC | 46.8% | 42.2% | 39.6% | 4.67% (active) | 13.7% | 54.6% | -11% (active) | 34% | 26.9% | 1.48% (active)
N#Cc1nn(-c2cc(=O)[nH]c3ccc(Cl)cc23)c(N)c1C#N | 104% | 99.4% | 91.9% | 87.2% | 114% | -79.6% (active) | 87.1% | 98.3% | 93.4% | 100%
O=CC1(C2(C=O)c3ccccc3-c3ccccc32)c2ccccc2-c2ccccc21 | -28.8% (active) | -47.2% (active) | -20.9% (active) | -76.3% (active) | -46.9% (active) | -74.8% (active) | -84.5% (active) | -50.5% (active) | -84.4% (active) | -56% (active)
O=c1c2cc(-c3ccccc3)sc2nc2sc(-c3ccccc3)nn12 | 98.9% | 104% | 104% | 102% | 100% | 84.3% | 95.7% | 91.6% | 93% | 109%
O=[N+]([O-])c1ccc(S(=O)(=O)N2CCN(C3=NS(=O)(=O)c4ccccc4N3c3ccccc3)CC2)cc1 | 87.2% | 104% | 99.6% | 99.7% | 115% | -0.794% (active) | 94.5% | 96.3% | 96.7% | 117%
N#CCSc1nnc2n(Cc3ccccc3)c(=O)c3c4c(sc3n12)CCCC4 | 105% | 102% | 102% | 91.9% | 108% | 71.3% | 104% | 80.4% | 76.3% | 106%
Cn1cccc1C(=O)C1C(c2cccc([N+](=O)[O-])c2)C2C3CCCCC3CN2C12C(=O)Nc1ccc(Cl)cc12 (stereo not given) | 49.3% | 41.5% | 75.6% | 62.3% | 37.3% | 35% | 52.3% | 29.1% | 66.4% | 20.6%
COCCNC(=O)c1ccc(-c2nc3ccc4[nH]ncc4c3c3c2CCCC3)cc1 | 43.5% | 50.7% | 29.1% | 40.1% | 27.1% | 56.8% | 30.6% | 30.4% | 31.7% | 27.7%
O=C(CCCCCCN1CC(=O)N2[C@H](c3cc(Br)cs3)c3[nH]c4ccccc4c3C[C@H]2C1=O)NO | 50.4% | 79.9% | 38.5% | 41.8% | 35.1% | 18.2% | 20.5% | 61.1% | 76.9% | 42.6%
CC[C@@H](C(=O)[C@@H](C)[C@@H](O)[C@H](C)[C@@H]1O[C@@H]([C@@H](CC)C(=O)NCCc2ccc(F)cc2)CC[C@@H]1C)C1O[C@]2(C=CC(=O)[C@]3(CC[C@@](C)([C@H]4CC[C@](O)(CC)[C@H](C)O4)O3)O2)[C@H](C)C[C@@H]1C (stereo not given in full) | 24.8% | 24.2% | 76.7% | 36% | 35% | -0.474% (active) | 33.3% | 20.3% | 50.3% | 29.5%
CNC(=O)c1cc(Oc2ccc3c(c2)sc2nc(-c4cc(OC)c(OC)c(OC)c4)cn23)ccn1 | 61.1% | 49% | 72.5% | 66.8% | 66.2% | 15.8% | 50.4% | 63.6% | 68.1% | 16.7%
CC(C)(C)n1cc(-c2ccnc(NCCCNS(=O)(=O)c3ccc(F)cc3)c2)c(-c2cccc(F)c2)n1 | 67.5% | 60.1% | 91.3% | 92.2% | 36.1% | 67.5% | 57.2% | 43.5% | 66.7% | 32.6%
Cn1cc(-c2nc(-c3c[nH]c4ccncc34)cs2)c2ccccc21 | 86% | 87.6% | 82.5% | 60.4% | -37.7% (active) | 53.9% | 66.8% | 42.1% | 77.3% | -67.3% (active)
O=C(Cc1ccccc1)Nc1nc(O)c(/C=C2\C(=O)C=Cc3ccccc32)s1 | 90.7% | 100% | 98.2% | 107% | 99.4% | 85.2% | 90.5% | 101% | 102% | 111%
CCOC(=O)C(=Cc1cccc(Cl)c1)C(=O)OCC | 57.2% | -65.4% (active) | 84.2% | 85.2% | 74.4% | 13.2% | -42.9% (active) | 46.9% | 7.82% (active) | -2.83% (active)
Cc1ccc(-c2cc(-c3ccc(Cl)cc3)nc(NC(=O)c3cccnc3)n2)cc1 | 96.5% | 98.6% | 98.5% | 114% | 102% | 117% | 93.5% | 105% | 102% | 109%
CCSc1nc(NC)c2cc(-c3ccc(C(F)(F)F)cc3)ccc2n1 | 94.3% | 93.3% | 97.8% | 101% | 103% | 97.6% | 93.7% | 100% | 102% | 107%
C=CCn1c(SCC(=O)Nc2ccc(C(=O)/C=C/c3cc4cc(OC)ccc4nc3Cl)cc2)nnc1-c1ccc(Br)cc1 | 78% | 89.4% | 81.9% | 99.3% | 88.4% | 70.1% | 52.9% | 70.7% | 80.9% | 112%
CC(=O)c1cc(O)c2ccccc2c1O | 85.9% | 92.9% | 105% | 87.4% | 103% | 92.6% | 78.7% | 99.7% | 97.8% | 116%
N#Cc1cccc(-c2c(-c3ccc4ccccc4c3)oc3ccccc3c2=O)c1 | 60.7% | 71.2% | 64.6% | 41.5% | 17.9% | 51.8% | 10.5% | 34.9% | 35.5% | 36.7%
COc1ccc(OC)c(-c2c(C#N)c(-c3cccs3)nc3c2c(-c2ccccc2)nn3-c2ccccc2)c1 | 105% | 102% | 110% | 105% | 101% | 106% | 87.8% | 101% | 103% | 110%
COc1cc(-c2nc3cc(Cl)c(Cl)cc3[nH]2)ccc1OCC(=O)N=Nc1c(O)[nH]c2ccc([N+](=O)[O-])cc12 | 84.3% | 92.9% | 112% | 88.7% | 102% | 84.2% | 89.6% | 114% | 92.1% | 78.5%
O=C(CSc1nc2sc3c(c2c(=O)n1-c1ccccc1)CCCCC3)N/N=C/c1ccc(F)cc1 | 37.7% | 86.9% | 67.5% | 19.9% | 1.12% (active) | 82.6% | 44.3% | 9.73% (active) | 64.1% | 33%
COc1cc2c(c(OC)c1OC)CCC(c1cccc(C(=O)Nc3cccc(Br)c3)c1)O2 (stereo not given) | 77.5% | 69.9% | 50.9% | 96.8% | 70.5% | 6.24% (active) | 48.8% | 64.5% | 81% | 88.3%
CC(C)=CCC[C@](C)(O)[C@H]1CC[C@]2(C)[C@@H]1CC[C@@H]1[C@@]3(C)Cc4nccnc4C(C)(C)[C@@H]3CC[C@]12C | 66.9% | 74.6% | 100% | 94.6% | 73.6% | 93.2% | 62.8% | 46.3% | 78.6% | 76.3%
